LRH-1 inv ag: LRH-1 (NR5A2) inverse agonists, primary screen, cell-based, luminescence, HEK293T, StAR-luciferase reporter; 360,000 compounds, 0.13% hits; inhibition, % at 3.6 µM; LRH-1 transfected, 24 h; Nuclear receptor subfamily 5 group A member 2 (Homo sapiens), O00482;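 active = inhibition above the mean inhibition of all tested compounds plus 3 SD, cut at about 73% in these data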
SRC3 inh: SRC3 coactivator transcriptional activity inhibitors, primary screen, cell-based, luminescence; Nuclear receptor coactivator 3 (Homo sapiens), Q9Y6Q9; HEK293 GAL4-SRC3 luciferase reporter; inhibition, % at 3.6 µM; 360,000 compounds, 0.17% hits;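 active = inhibition above a per-campaign cutoff, the mean of all compounds plus 3 SD, cut at about 60% in these data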;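 also: higher means less SRC3-driven luciferase light from the GAL4 reporter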
COUP-TFII inh: NR2F2 transcriptional activity inhibitors, primary screen, cell-based, luciferase reporter, HEK293T, luminescence. HEK293T NGFI-A luciferase reporter. inhibition, % at 8.6 µM. 370,000 compounds, 0.7% hits. AID 686940, 2013;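 active = inhibition above a per-plate cutoff, mean inhibition of test wells between control levels plus 3 SD, cut at about 38% in these data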;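 also: cells cotransfected with COUP-TFII expression vector driving the NGFI-A reporter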
Target sequence (P24468 whole entry, looked up): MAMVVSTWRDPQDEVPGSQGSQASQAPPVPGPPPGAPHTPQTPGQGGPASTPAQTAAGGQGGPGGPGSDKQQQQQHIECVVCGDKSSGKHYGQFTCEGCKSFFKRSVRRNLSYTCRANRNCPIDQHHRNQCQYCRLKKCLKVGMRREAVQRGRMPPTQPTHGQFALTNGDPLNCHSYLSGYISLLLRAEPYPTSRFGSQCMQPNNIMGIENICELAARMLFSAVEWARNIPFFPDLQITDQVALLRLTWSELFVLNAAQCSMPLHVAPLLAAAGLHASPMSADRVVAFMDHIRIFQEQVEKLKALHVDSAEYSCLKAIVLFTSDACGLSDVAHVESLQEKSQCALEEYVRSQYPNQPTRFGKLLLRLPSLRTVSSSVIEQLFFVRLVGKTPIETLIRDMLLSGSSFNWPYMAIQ
NCOA1 inh: SRC1 coactivator transcriptional activity inhibitors, primary screen, cell-based, luminescence; Nuclear receptor coactivator 1 (Homo sapiens), Q15788; HEK293 GAL4-SRC1 luciferase reporter; inhibition, % at 3.6 µM; 360,000 compounds, 0.12% hits;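 active = inhibition above the campaign mean plus 3 SD, with each screening campaign given its own cutoff, cut at about 60% in these data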
GalR3 antagonist: GalR3 antagonists in HEK293 cells, primary screen, cell-based, fluorescence readout. 360,000 compounds, 0.44% hits. HEK293 GalR3-CNG cAMP membrane potential fluorescence; galR3 body fused to GalR1 C-terminus. inhibition, % at 3 µM. AID 651719, 2012;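 active = inhibition above the screen-wide average plus 3 SD, cut at about 13% in these data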;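 also: forskolin and galanin both at EC90 stimulate the cells; cAMP rise reported by CNG channel membrane potential dye signal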
SRC2 inh: inhibition of GAL4-SRC2 driven luciferase reporter, primary screen, SRC2 inhibitor project, cell-based, luminescence | Nuclear receptor coactivator 2 (Homo sapiens), Q15596 | HEK293 GAL4-SRC2 luciferase reporter | inhibition, % at 9 µM | 370,000 compounds, 0.17% hits;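 active = inhibition above the mean inhibition of all tested compounds plus 3 SD, set per campaign, cut at about 52% in these data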
VP16 Luc counter: Gal4-VP16 luciferase reporter inhibitors, counter-screen for COUP-TFII antagonist project, cell-based, luminescence, HEK293; inhibition, % at 8.5 µM; shares compounds with COUP-TFII inh; AID 687007, 2013; 2,500 compounds, 25% hits; in the data active = inhibition above about 13%
COUP-TFII conf: NR2F2 transcriptional activity inhibitors, confirmation, cell-based, luciferase reporter, HEK293, triplicate; shares compounds with COUP-TFII inh; HEK293 NGFI-A luciferase reporter, luminescence; inhibition, % at 8.5 µM; 2,500 compounds, 45% hits; AID 687008, 2013;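 active = mean inhibition over three repeats above a set limit taken from the earlier primary screen, cut at about 38% in these data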
Numbers stand for hits; – = inactive; · = no result shown. In the library only some 1.1% were active in any assay of this set; here they are far more common.

SMILES	LRH-1 inv ag	SRC3 inh	COUP-TFII inh	NCOA1 inh	GalR3 antagonist	SRC2 inh	VP16 Luc counter	COUP-TFII conf
C[C@@H]1OC(C2CCCCC2)N(C)[C@H]2C[C@H]3c4[nH]c5cccc(-c6cccc(F)c6)c5c4CCN3C(=O)[C@@H]12 (stereo partly specified)	·	·	–	·	·	–	·	·
Cc1c(C(=O)NCc2ccc(Cl)c(Cl)c2)sc(=O)n1Cc1ccc(S(=O)(=O)N(C)C)cc1	–	–	38	–	–	–	–	–
Cc1cc2c(=Cc3ccc(N(C)C)cc3)c3ccccc3n2[n+]1C	76	–	75	–	–	–	–	63
COc1ccc(-c2n[nH]c(=S)n2-c2cc(OC)ccc2OC)cc1	–	–	–	–	–	–	·	·
O=S(=O)(NCc1cn2ccsc2n1)c1ccc(Oc2ccccc2)cc1	–	–	42	–	–	–	–	–
CCCn1c(NC(=O)c2ccc(Cl)c(S(=O)(=O)N3CCCC3)c2)nc2ccccc21	–	–	44	–	–	–	–	–
CCC1(CC)C(=O)C2=C3C1[C@H](C(=O)OC)CC(C(=O)OC)C[C@H]3n1c(=O)n(-c3ccccc3)c(=O)n1[C@H]2C (stereo partly specified)	·	·	–	·	–	–	·	·
COc1ccc(C(NC(C)=O)c2cc(Cl)c3cccnc3c2O)cc1OC (stereo unspecified)	–	–	–	–	–	–	·	·
c1ccc(CCNc2nc(-c3ccccn3)nc3ccccc23)cc1	–	–	50	–	–	–	–	–
C=CCn1c(COc2ccc(C)cc2)nnc1SCc1ccc([N+](=O)[O-])cc1	·	·	–	·	·	–	·	·
C=CCN1[C@H](CC(C)C)COc2cccc(N3CCSCC3)c2S1(=O)=O	·	·	–	·	·	–	·	·
COc1cccc(Cn2c(NCc3ccco3)nc3c2c(=O)n(C)c(=O)n3C)c1	·	·	49	·	–	–	–	–
Nc1c(Cl)ncnc1NCc1cccnc1	–	–	–	–	–	–	·	·
CN(CCOc1ccc(Cl)cc1)C(=O)c1cccc(S(=O)(=O)N2CCN(c3ccccc3)CC2)c1	–	–	59	–	–	–	–	44
O=C(Nc1nccs1)c1ccc(S(=O)(=O)NCC2CCCCC2)cc1	–	–	59.9	–	–	–	–	41.4
CC(=O)N1CCc2c1cccc2S(=O)(=O)NC(CC(C)C)C(=O)Nc1ccc(Cl)c(Cl)c1 (stereo unspecified)	·	·	–	·	·	–	·	·
Cc1ccc(NC(=O)c2cc(S(=O)(=O)NCCC3=CCCCC3)ccc2F)cc1F	–	–	40	–	–	–	–	40
CCOc1ccc(-c2cc(CCCC(=O)Nc3cccc(OC)c3)no2)cc1	–	–	42	–	·	55	–	–
CCOc1cc(OCC)cc(C(=O)N2CCC[C@@H]2C(=O)N2CCC[C@@H]2C(=O)NCc2cccc(OC)c2)c1	·	·	–	·	–	–	·	·
CCCCNC(=O)NS(=O)(=O)c1ccc(NC(=O)CSc2nnc(-c3cccs3)n2-c2ccc(OC)cc2)cc1	·	·	–	·	·	–	·	·
Cc1nc(SCC(=O)Nc2nc3ccccc3s2)c(C#N)c(C)c1C	88	91	99	90	–	85	91	109
O=C(O)c1ccc(N=N/C(=N\Nc2ccc(C(=O)O)cc2)c2ccccc2)cc1	–	–	–	–	–	–	·	·
C=CCN1[C@@H](C)COc2cc(N3CCCC3)ccc2S1(=O)=O	·	·	–	·	·	–	·	·
CCC(CO)Nc1cccc2c1S(=O)(=O)N(Cc1cn(Cc3ccc(F)cc3)nn1)Cc1ccccc1O2 (stereo unspecified)	·	·	–	·	·	–	·	·
Cc1ccc(C)c(-c2nc3cc(N)ccc3o2)c1	–	–	42	–	–	55	–	–
